KCNQ2 pot – KCNQ2 (rat) channel potentiation. CHO-K1 KCNQ2, FluxOR thallium flux fluorescence; hits give high values. B-score at 10 µM. actives 0.54% (n = 310,000). O88943. AID 2239;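 active = fluorescence ratio B-score at least 3 SD of library B-scores, with initial fluorescence B-score within 3 of them, cut at about 5.3 in these data; same plate scores as AID 2156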;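 note: B-score of peak minus minimum over baseline fluorescence ratio after K+ and Tl+ stimulus; positive B-score means potentiation of KCNQ2 with more thallium influx and brighter signal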
KCNQ2 block – KCNQ2 (rat) channel inhibition; O88943; CHO-K1 KCNQ2, FluxOR thallium flux, 20 min; hits give low values; B-score at 10 µM; actives 1.1% (n = 310,000); AID 2156;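 active = fluorescence ratio B-score at most minus 3 library SDs, with starting brightness B-score within 2 library SDs, cut at about -5.5 in these data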
KCNQ2 block conf – confirmation of rat KCNQ2 potassium channel inhibitors; activity change, negative = inhibition, % at 10 µM; KCNQ2-expressing cells, thallium flux, inhibition; hits give low values; shares compounds with KCNQ2 block; actives 57% (n = 1,000)
KCNQ1 spec – KCNQ2 inhibitor that also affects human KCNQ1 channel | shares compounds with KCNQ2 block | KCNQ1-expressing cells, FluxOR thallium flux fluorescence; hits give low values | activity change, negative = inhibition, % at 10 µM | actives 15% (n = 1,000) | AID 493026;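 active = activity change at least 3 SD of negative controls below their mean in both duplicate wells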;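 note: CHO cells stably transfected with KCNQ1 and depolarized by potassium stimulus; peak minus minimum fluorescence over baseline after thallium addition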
CHO Tl ctr – activity in parental CHO cells lacking KCNQ2; activity change, % at 10 µM; actives 14% (n = 1,000); AID 493029; shares compounds with KCNQ2 block; thallium flux counter-screen; hits give low values
KCNQ2 patch conf – confirmation of rat KCNQ2 potassium channel inhibitors; shares compounds with KCNQ2 block; KCNQ2-expressing cells, automated patch clamp current; calls only at 10 µM; actives 49% (n = 550); AID 588531
Numbers stand for hits; . = inactive; / = no result shown; + = active, no number. Sampled rows, rich in hits. Any-hit rate of the full collection: about 1.6%. Unless noted, the rule behind the calls is not given here.

SMILES	KCNQ2 pot	KCNQ2 block	KCNQ2 block conf	KCNQ1 spec	CHO Tl ctr	others
CCOC(=O)c1cc(C)sc1N1C(=O)C2C3C=CC(C3)C2C1=O (stereo not given)	.	.	/	/	/
Cc1ccc(NC(=O)/C(=C/c2ccco2)c2ccccc2)c(C)c1	/	.	/	/	/
CN(C)c1cc(N/N=C/c2ccc(Cl)cc2)nc(N(C)C)n1	.	-8.56	.	.	.
Cn1ccsc1=NC(=O)c1ccc(OC(F)(F)F)cc1	.	.	/	/	/
CN(CCCCOc1ccc(F)cc1)Cc1ccccc1	.	.	/	/	/
CCCn1c2ccccc2c2cnn(CC(=O)NCCCN3CCN(c4ccccc4)CC3)c(=O)c21	/	.	/	/	/
COc1ccc(/C=N/NC(C)(C)C)c(OC)c1	/	.	/	/	/
Cn1cc(/C=N/n2cnc3sc4c(c3c2=O)CCCC4)c2ccccc21	.	-9.24	.	.	.
Cc1cc(CN2CCOCC2)c(O)c(C2(C)CCCCC2)c1	.	-7.2	-19%	.	.	KCNQ2 patch conf=.
CCOc1cc(C=O)ccc1OCCn1c([N+](=O)[O-])cnc1C	.	.	/	/	/
COc1ccccc1C(=O)OC(C)CN1CCN(C)CC1 (stereo not given)	/	.	/	/	/
Cc1ccc([N+](=O)[O-])cc1NC(=O)CSc1nnc(C)n1CC1CCCO1 (stereo not given)	.	.	/	/	/
Cc1ccccc1CC1(CO)CCCN(C(=O)c2cccc(Cl)c2)C1 (stereo not given)	.	-6.8	-27%	.	.	KCNQ2 patch conf=.
C=CCn1c(=S)[nH]c2cc(C(=O)Nc3ccc(F)cc3)ccc2c1=O	/	.	/	/	/
COc1cc2[nH]c(C(=O)NCCc3ccccc3)cc2c(OC)c1OC	.	.	/	/	/
CCCCN(C(=O)CSCC(=O)Nc1ccc(C)cc1)c1c(N)n(CCCC)c(=O)[nH]c1=O	.	.	/	/	/
COc1ccc(CNCCC2(Cc3ccccc3)CC(C)N(C)CC2C)cc1OC (stereo not given)	.	.	/	/	/
COc1ccc(NC(=O)CN(C)C(=O)C23CC4CC(CC(C4)C2)C3)cc1	/	.	/	/	/
COc1ccccc1N1CCN(/N=C\c2ccccc2)CC1	/	.	/	/	/
Cc1nc2c(-c3ccccc3)c(C)nn2c(N)c1-c1ccccc1	.	-7.46	-34.0%	.	.	KCNQ2 patch conf=.
CC(NC(=O)/C(C#N)=C/c1ccc(Cl)c([N+](=O)[O-])c1)c1ccccc1 (stereo not given)	.	-11	-26%	.	.	KCNQ2 patch conf=.
Cc1cccc(/C(N)=N/OC(=O)Cc2ccccc2)c1	.	.	/	/	/
Cc1cc(/C=N/NC(=O)c2cc3ccccc3o2)c(C)n1C	/	.	/	/	/
CC(OC(=O)c1cccc(-n2cnnn2)c1)C(=O)Nc1ccc(F)cc1Cl (stereo not given)	.	.	/	/	/
CC(C)(Oc1ccc(Cl)cc1)C(=O)N1CCN(c2ccccn2)CC1	.	-7.38	.	.	.
SMILES	KCNQ2 pot	KCNQ2 block	KCNQ2 block conf	KCNQ1 spec	CHO Tl ctr	others
c1ccc(Cn2nnnc2C(c2ccccc2)N2CCN(c3nc4ccccc4s3)CC2)cc1 (stereo not given)	.	-7.9	-37%	.	.	KCNQ2 patch conf=.
CC(C)(C)n1nnnc1C(c1cccs1)N(Cc1ccc(Cl)cc1)CC1CCCO1 (stereo not given)	.	-9.9	.	.	.
O=C(CCN1CCOCC1)c1ccc(Br)cc1	.	-7.4	-47.0%	-50.0%	-36.5%	KCNQ2 patch conf=.
CN(C)S(=O)(=O)c1ccc(N2CCCC2)c(C(=O)NNC(=O)COc2ccccc2F)c1	.	-8.29	-22.5%	.	.	KCNQ2 patch conf=+
CCc1sc(C(=O)Nc2ccccc2N2CCOCC2)cc1C	.	-7.34	-18.0%	.	.
O=C(O)CCC(=O)NNC(=O)CCC1CCCCC1	.	.	/	/	/
Cc1ccc(/C=C2/NC(=O)N(Cc3ccccc3F)C2=O)s1	/	.	/	/	/
O=C(NCc1ccccc1)c1nc(S(=O)(=O)Cc2ccccc2)ncc1Cl	/	.	/	/	/
N#Cc1c(NC2CCCCC2)nc(-c2ccco2)c2c1CCCC2	.	-7.05	-34.5%	.	.	KCNQ2 patch conf=.
COc1ccccc1NC(=O)c1ccc(COc2ccccc2OC)o1	/	.	/	/	/
CCOC(=O)c1c(NC(=S)Nc2ccc(OC)cc2)sc2c1CCC2	/	.	/	/	/
COC(=O)c1ccccc1NC(=O)c1nc(S(=O)(=O)Cc2ccccc2)ncc1Cl	/	.	/	/	/
COc1ccc(CNC(c2ccccc2)c2ccc(Cl)cc2)cc1 (stereo not given)	.	-8.8	.	.	.
CC(C)(C)c1ccc(CN(Cc2ccco2)Cc2nnnn2C2CCCC2)cc1	.	-12	-24%	.	.	KCNQ2 patch conf=.
O=C(OCC(=O)N1c2ccccc2Sc2ccccc21)C1CC(=O)N(Cc2ccco2)C1 (stereo not given)	/	.	/	/	/
CN(C)CCCn1c(NC(=O)C2CCCCC2)nc2ccccc21	.	.	/	/	/
C#Cc1ccc([C@@H]2C=C(C(=O)OCC=C)O[C@H](OCCCCO)C2)cc1	/	.	/	/	/

Assay outcomes (PubChem)
